Hit rate of the full screen: of about 360,000 compounds, about 11,000 (3.1%) were called active. For the sample, actives were picked, then their nearest neighbours and some compounds at random. Unmarked numbers belong to inactive results. Rule as the data show it: active = activity change below about -30%; inactive = the rest.
What follows are compounds tested against D(1A) dopamine receptor (Homo sapiens) (UniProt P21728) (assay: Antagonist of Human D 1 Dopamine Receptor: qHTS). Conditions: HEK293 TREx D1 cells, calcium flux, dopamine EC80; at 10 µM; hits give low values.
Summary of the method: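 After overnight tetracycline induction at 30 C, force-coupled D1 HEK293 cells took up a no-wash calcium dye at room temperature. Compounds were added and monitored 180 s, and the response to EC80 dopamine was then recorded.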
% is scaled to controls: 0 for no effect and ±100 for the full control effect.

Chain of D(1A) dopamine receptor (Homo sapiens) (P21728 whole entry, looked up): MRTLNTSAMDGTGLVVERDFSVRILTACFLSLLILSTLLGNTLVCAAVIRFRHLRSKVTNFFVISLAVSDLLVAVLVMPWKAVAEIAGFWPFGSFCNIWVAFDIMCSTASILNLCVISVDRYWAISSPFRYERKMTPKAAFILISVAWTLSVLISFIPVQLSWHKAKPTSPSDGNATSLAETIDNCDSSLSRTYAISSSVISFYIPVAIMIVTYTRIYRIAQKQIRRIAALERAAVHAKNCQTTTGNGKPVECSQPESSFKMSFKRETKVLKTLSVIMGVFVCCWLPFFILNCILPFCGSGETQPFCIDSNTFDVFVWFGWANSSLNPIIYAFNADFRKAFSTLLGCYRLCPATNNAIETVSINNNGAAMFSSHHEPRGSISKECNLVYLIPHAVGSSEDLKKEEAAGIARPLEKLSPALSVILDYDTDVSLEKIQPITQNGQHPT

Row | SMILES | activity change, negative = inhibition
1 | COc1ccc(NC(=O)Nc2ccc3nsnc3c2)cc1 | -36.6% (active)
2 | O=C(NC1CCCCC1)c1ccc(Cn2c(SCc3ccccc3)nc3cccnc32)cc1 | -1.21%
3 | COc1cc(C)c(S(=O)(=O)N2CCOCC2)c(C)c1C | -2.39%
4 | COc1cc(OC)c(C(=O)NC2CC(C)(C)NC(C)(C)C2)cc1OC | -1.99%
5 | COC(=O)c1ccc(Nc2ncnc3sccc23)cc1 | -42.9% (active)
6 | Cc1ccc(Nc2c(-c3ccc(Cl)cc3)nc3sccn23)c(C)c1 | -21.4%
7 | O=C(CSc1ncn[nH]1)Nc1nsc(-c2ccccc2)n1 | 1.31%
8 | Cc1nc(SCC(=O)N2CCN(c3ccccc3)CC2)[nH]c(=O)c1C | -2.36%
9 | Clc1cccc(Cl)c1OCCOCCNCc1ccccc1 | -39.7% (active)
10 | O=C(NCCNc1ccccc1[N+](=O)[O-])c1ccccc1F | 18.2%
11 | CCCCCOc1ccc(CSC2=NCCN2)cc1[N+](=O)[O-] | -42.1% (active)
12 | CCOC(=O)c1ccc(N2C(=O)c3[nH]nc(-c4ccccc4)c3C2c2ccc(C(C)C)cc2)cc1 (stereo not given) | 49.1%
13 | Cc1ccc(C(=O)Cn2cccn2)cc1 | -6.01%
14 | Cc1ccc(S(=O)(=O)c2nc(-c3ccco3)oc2SCC(=O)Nc2ccc(F)cc2)cc1 | -3.5%
15 | Cc1ccc(OCc2nc(C#N)c(N3CCCC3)o2)cc1 | -1.06%
16 | CCn1c2ccccc2c2nnc(N3CCN(c4cc(C)ccc4C)CC3)nc21 | -7.14%
17 | Cc1cc2nc(-c3ccc(NC(=O)c4cc5ccccc5o4)cc3)oc2cc1C | -20.5%
18 | COc1cccc(NC(=S)N(Cc2ccc(C)cc2)Cc2ccccn2)c1 | -4.38%
19 | S=C(NCCc1ccccc1)NCc1ccccc1Cl | -29.8%
20 | Cc1nnc(NC(=O)CSc2nc3c([nH]c4ccccc43)c(=O)n2-c2cccc(Cl)c2)s1 | -3.1%
21 | COc1ccc(S(=O)(=O)c2cn(C)c3cc(N4CCCCC4)c(F)cc3c2=O)cc1 | -5.11%
22 | CC(Sc1nn(-c2ccc(Cl)cc2)c(=S)s1)C(=O)NCC1CCCO1 (stereo not given) | -0.972%
23 | COc1ccc(-n2ccnc(NCCc3ccc(Cl)cc3)c2=O)cc1OC | -3.67%

Row | SMILES | activity change, negative = inhibition
24 | Cc1cc(NS(=O)(=O)c2ccccc2)no1 | -52.3% (active)
25 | Cc1ccc(CN2COc3cc(C)c4c(oc(=O)c5ccccc54)c3C2)cc1 | 3.2%
26 | O=C(NCCc1ccc(Cl)cc1Cl)c1cc([N+](=O)[O-])c[nH]c1=O | -1.06%
27 | Cc1cccc(CC(=O)N2CC(=O)Nc3ccc(F)cc3C2c2ccccc2)c1 (stereo not given) | -5.67%
28 | CC(C)c1ccc(NC(=O)Cn2nnc(C(=O)NCCc3ccccc3)c2N)cc1 | -8.95%
29 | Cc1ccc(S(=O)(=O)c2nnn3c2nc(N2CCN(c4ccccc4F)CC2)c2cc(Cl)ccc23)cc1C | -0.0376%
30 | CN1CCN(C(=O)/C(=C\c2cccs2)NC(=O)c2cccs2)CC1 | -40.4% (active)
31 | COc1cccc(CNCCc2c[nH]c3ccccc23)c1OCc1ccccc1F | -35.2% (active)
32 | COc1ccc(OC)c(-n2nnc3c(sc4nc(C)c(Br)c(C)c43)c2=O)c1 | -6.84%
33 | CC1CCN(c2ccc([N+](=O)[O-])cc2C(N)=O)CC1 | -6.77%
34 | O=C(CS(=O)(=O)c1cccc2nsnc12)N1CCN(c2cccc(Cl)c2)CC1 | -13.7%
35 | CCOC(=O)c1ccccc1NC(=O)c1sc2nc(-c3ccc(F)cc3)cn2c1C | 6.46%
36 | CCN(CC(=O)NCc1cccs1)C(=O)c1ccc(OC)c(S(=O)(=O)N2CCOCC2)c1 | 2.75%
37 | CN1CCN(C2=NCCO2)CC1 | -33% (active)
38 | COc1ccc(/C=C/C(=O)Nc2c(C)nn(C)c2C)cc1COc1ccc(Br)cc1 | 9.14%
39 | Cc1ccc(S(=O)(=O)N2CCC(C(=O)Nc3cc(C)ccc3C)CC2)cc1 | 7.91%
40 | COc1ccc(-c2noc(CSc3nc(C)cc(=O)[nH]3)n2)cc1OC | 12.5%
41 | O=C(c1ccc(C(F)(F)F)cc1)N1CCC(c2nc(-c3ccc(S(=O)(=O)N4CCCC4)cc3)no2)CC1 | -0.206%
42 | Cc1cc(C(F)(F)F)c(C#N)c(SCC(=O)NC2CC2)n1 | -10.9%
43 | O=C(CSc1nnc(Nc2ccccc2)s1)Nc1cccnc1Cl | -65.7% (active)
44 | Cc1c(C(=O)N2CCOCC2)[nH]c2ccc(OCc3ccccc3)cc12 | -45.7% (active)
45 | COc1ccc(NS(=O)(=O)c2ccc(NC(=O)c3ccc(N(C)S(C)(=O)=O)cc3)cc2)cc1 | 3.18%
